Laboratory results reported in PubChem BioAssay AID1159580 (chemical genetic matrix, 2015).
Values joined by “and” are separate entries in the source; they are usually repeats but may differ in a detail not shown here. Equal entries are not always repeated. In all, about 5,500 compounds went through this assay and about 2,000 (36%) were called active. Roughly 18% stayed inconclusive and do not appear here. Cut-off read from the data, not from the text of the source: active = normalized growth mostly below about 0.91 (no sharp cut-off); inconclusive = no clear call, values can overlap the other calls; inactive = mostly above about 0.92. The list shows a part of the results.

Assay: chemical genetic growth profiling, strain panel (AID 1159580);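 note: tested at 20 µM; growth read once vehicle control cultures reached saturation at 30 °C; 1 = growth at the plate median or of vehicle wells; lower values mean less growth of the strain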
Settings: S. cerevisiae deletion strains, growth OD

Measured: normalized growth

C/C=C(\C)C(=O)O[C@H]1C[C@@H](OC(C)=O)[C@@]2(C(=O)OC)CO[C@@H]3C2[C@]12CO[C@](O)(C(=O)OC)[C@H]2[C@](C)(C12O[C@@]1(C)[C@H]1C[C@@H]2OC2OC=C[C@@]21O)[C@@H]3O (stereo partly specified)
inactive: locus YAL013W, strain DEP1, stronger effect = lower value 0.99 | locus YAL021C, strain ccr4, stronger effect = lower value 1 | locus YAL026C, strain drs2, stronger effect = lower value 0.982 | locus YAL030W, strain snc1, stronger effect = lower value 0.976 | locus YBL061C, strain skt5, stronger effect = lower value 0.978 | locus YBR009C, strain hhf1, stronger effect = lower value 0.977 | locus YBR021W, strain FUR4, stronger effect = lower value 0.997 | locus YBR023C, strain chs3, stronger effect = lower value 0.985 | locus YBR171W, strain sec66, stronger effect = lower value 0.98 | locus YBR229C, strain ROT2, stronger effect = lower value 0.99 | locus YBR231C, strain swc5, stronger effect = lower value 0.991 | locus YBR279W, strain paf1, stronger effect = lower value 0.992 | locus YCL011C, strain gbp2, stronger effect = lower value 0.978 | locus YCL016C, strain dcc1, stronger effect = lower value 0.964 | locus YCL029C, strain bik1, stronger effect = lower value 0.955 | locus YCL061C, strain MRC1, stronger effect = lower value 0.986 | locus YCL069W, strain vba3, stronger effect = lower value 0.974 | locus YCR088W, strain abp1, stronger effect = lower value 0.986 | locus YDL005C, strain med2, stronger effect = lower value 0.963 | locus YDL040C, strain nat1, stronger effect = lower value 0.973 | locus YDL074C, strain BRE1, stronger effect = lower value 0.964 | locus YDL101C, strain DUN1, stronger effect = lower value 0.977 | locus YDL134C, strain PPH21, stronger effect = lower value 0.99 | locus YDL185W, strain tfp1, stronger effect = lower value 0.978 | locus YDL192W, strain arf1, stronger effect = lower value 0.986 | locus YDR001C, strain nth1, stronger effect = lower value 0.97 | locus YDR069C, strain doa4, stronger effect = lower value 0.969 | locus YDR101C, strain arx1, stronger effect = lower value 0.975 | locus YDR137W, strain rgp1, stronger effect = lower value 0.984 | locus YDR150W, strain NUM1, stronger effect = lower value 1 | locus YDR159W, strain sac3, stronger effect = lower value 0.994 | locus YDR162C, strain NBP2, stronger effect = lower value 1 | locus YDR195W, strain ref2 0.938 | locus YDR297W, strain sur2, stronger effect = lower value 0.975 | locus YDR318W, strain mcm21, stronger effect = lower value 0.977 | locus YDR334W, strain swr1, stronger effect = lower value 0.973 | locus YDR335W, strain msn5, stronger effect = lower value 0.981 | locus YDR388W, stronger effect = lower value 0.985 | locus YDR392W, strain spt3, stronger effect = lower value 0.969 | locus YDR502C, strain sam2, stronger effect = lower value 0.992 | locus YEL003W, strain gim4, stronger effect = lower value 1 | locus YEL037C, strain rad23, stronger effect = lower value 0.977 | locus YEL061C, strain CIN8 (second series), stronger effect = lower value 0.973 | locus YEL061C, strain CIN8, stronger effect = lower value 0.995 | locus YER015W, strain faa2, stronger effect = lower value 0.987 | locus YER016W, strain bim1, stronger effect = lower value 0.977 | locus YER110C, stronger effect = lower value 0.971 | locus YER111C, strain swi4, stronger effect = lower value 0.983 | locus YER155C, strain BEM2 (second series), stronger effect = lower value 0.981 | locus YER155C, strain BEM2, stronger effect = lower value 0.997 | locus YER167W, strain BCK2, stronger effect = lower value 1 | locus YFR010W, strain ubp6, stronger effect = lower value 0.979 | locus YGL078C, strain dbp3, stronger effect = lower value 0.995 | locus YGL086W, strain mad1, stronger effect = lower value 1 | locus YGL167C, strain pmr1, stronger effect = lower value 0.97 | locus YGL173C, strain kem1, stronger effect = lower value 0.982 | locus YGL227W, strain vid30, stronger effect = lower value 0.99 | locus YGL240W, strain doc1, stronger effect = lower value 1 | locus YGL248W, strain PDE1, stronger effect = lower value 0.99 | locus YGL253W, strain hxk2, stronger effect = lower value 0.986 | locus YGR078C, strain PAC10, stronger effect = lower value 0.997 | locus YGR135W, strain pre9, stronger effect = lower value 0.971 | locus YGR229C, strain SMI1, stronger effect = lower value 1.01 | locus YGR252W, strain gcn5, stronger effect = lower value 1.03 | locus YHR013C, strain ard1, stronger effect = lower value 0.964 | locus YHR027C, strain rpn1, stronger effect = lower value 0.965 | locus YHR030C, strain SLT2, stronger effect = lower value 0.989 and 0.98 | locus YHR079C, strain IRE1 (second series), stronger effect = lower value 0.969 | locus YHR079C, strain IRE1, stronger effect = lower value 0.991 | locus YHR094C, strain hxt1, stronger effect = lower value 0.985 | locus YHR129C, strain ARP1, stronger effect = lower value 0.992 | locus YHR142W, strain chs7, stronger effect = lower value 0.974 | locus YHR200W, strain rpn10, stronger effect = lower value 0.987 | locus YIL066C, strain RNR3, stronger effect = lower value 0.99 | locus YIL073C, strain SPO22, stronger effect = lower value 0.994 | locus YIL125W, strain kgd1, stronger effect = lower value 0.995 | locus YIR030C, strain dcg1, stronger effect = lower value 0.997 | locus YJL092W, strain hpr5, stronger effect = lower value 0.981 | locus YJL095W, strain BCK1 (second series), stronger effect = lower value 0.983 | locus YJL095W, strain BCK1, stronger effect = lower value 0.98 and 0.993 | locus YJL115W, strain asf1, stronger effect = lower value 0.963 | locus YJL129C, strain trk1, stronger effect = lower value 0.978 | locus YJL134W, strain LCB3, stronger effect = lower value 0.991 | locus YJL154C, strain vps35, stronger effect = lower value 0.969 | locus YJL164C, strain tpk1, stronger effect = lower value 0.969 | locus YJL166W, strain qcr8, stronger effect = lower value 0.99 | locus YJL168C, strain set2, stronger effect = lower value 0.978 | locus YJL187C, strain SWE1 (second series), stronger effect = lower value 0.978 | locus YJL187C, strain SWE1, stronger effect = lower value 0.982 | locus YJR043C, strain POL32, stronger effect = lower value 0.996 | locus YJR066W, strain TOR1, stronger effect = lower value 0.933
